# Hits are enriched below; roughly 2.5% of the tested compounds scored in any of these assays.
# HTT-AS act – Primary qHTS for Identification of Small Molecule Activators of Huntingtin-Antisense Promoter Activity | HEK293 HTT-AS promoter firefly luciferase reporter, 24 h; response scale: percent change from vehicle, -100% = no light | Potency, µM (titrated, usually from 57.5 µM), for the others: at the top dose activity change, positive = activation, actives largely listed as activators | 0.24% of 48,000 active; also: potency is read from the fitted curve at half-maximal effect; nearly all actives have a fitted effect of over 55% in size
#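 Luminescence was read after Dual-Glo reagent and a 10 min room-temperature incubation. Values were normalized to vehicle (0% activity) and zero RLU (-100% activity). Reporter HEK293 cells had been exposed to compounds (up to 57.5 uM final) for 24 h.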
# GALK inh – qHTS Assay for Inhibitors of Human Galactokinase (GALK): NCGC Sytravon Library Screen | P51570 | recombinant GALK, Kinase-Glo ATP luminescence, 1 h | Potency, µM (titrated, usually from 57.5 µM), inactives show top-dose activity, negative = inhibition, most hits filed as inhibitors | 44,000 tested, under 10 active | AID 1347072, 2019;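 also: plate controls were full GALK reaction for no effect and reaction lacking GALK for full effect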
#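 Luminescent ATP-depletion readout (Kinase-Glo Plus) after 1 h room-temperature incubation of human GALK (5 nM) with galactose 100 µM and ATP 35 µM, pH 8.0 HEPES/Mg2+ buffer; compounds tested in qHTS format.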
# SKOV3 invasion – Primary qHTS assay for Inhibitors of ovarian cancer metastasis using an organotypic tumor microenvironment (TME) model | SKOV3ip1-GFP adhesion/invasion on 3D omental model, fluorescence | Potency, µM (doses to about 45.8 µM), for inactives: at the top dose activity change, negative = inhibition, most hits filed as inhibitors | 0.1% of 46,000 active | AID 1963576, 2024;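 also: potency is read from the fitted curve at half-maximal effect; plate controls were DMSO wells for no effect and tomatine positive control wells for full effect; nearly all actives have a fitted effect of over 65% in size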
#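 qHTS, 4-pt dose (0.36-46 umol/L); SKOV3ip1-GFP, 1,200 cells/well, no FBS; primary omental fibroblast/mesothelial co-culture 48 h pre-grown; 2 h RT + 16 h 37 C; PBS wash, 4% PFA; GFP count 488/509 nm.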
# NTMT1 inh – Primary qHTS for Inhibitors of N-terminal methyltransferase 1 (NTMT1): MTaseGlo Assay. NTMT1 MTase-Glo SAH luminescence, purified enzyme. AID 1645870, 2021. Potency, µM (highest dose often 114 µM), for the others: at the top dose activity change, negative = inhibition, most hits filed as inhibitors. 2.5% of 59,000 active. N-terminal Xaa-Pro-Lys N-methyltransferase 1 (Homo sapiens), Q9BV86;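 also: potency is read from the fitted curve at half-maximal effect; plate controls were DMSO vehicle for no effect and no enzyme for full effect; nearly all actives have a fitted effect of over 65% in size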
# Target sequence (Q9BV86 whole entry, looked up): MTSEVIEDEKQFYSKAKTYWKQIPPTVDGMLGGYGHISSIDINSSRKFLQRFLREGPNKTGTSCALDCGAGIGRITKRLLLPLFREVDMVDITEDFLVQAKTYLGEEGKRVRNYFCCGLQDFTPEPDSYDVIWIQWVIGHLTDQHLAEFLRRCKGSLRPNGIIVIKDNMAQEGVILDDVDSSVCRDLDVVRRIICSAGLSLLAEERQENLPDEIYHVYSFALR
# HTT promoter inh – Primary qHTS for Identification of Small Molecule Inhibitors of Huntingtin Promoter Activity; 0.93% of 48,000 active; Potency, µM (doses to about 57.5 µM), inactives show at the top dose activity change, negative = inhibition, usual class: inhibitors; HEK293 HTT promoter firefly luciferase reporter, 24 h; also: potency is read from the fitted curve at half-maximal effect; nearly all actives have a fitted effect of over 50% in size
#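 Firefly luciferase readout (Dual-Glo, 10 min RT) after 24 h, 37 °C compound exposure (final up to 57.5 uM) of HEK293 reporter cells cultured 24 h beforehand; PTC124 at 50 uM final as control inhibitor; activity scaled vehicle 0%, zero RLU -100%.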
# TSG101-PTAP inh – qHTS Validation Assay for Inhibitors of HIV-1 Budding by Blocking the Interaction of PTAP/TSG101: Sytravon Library Screen. Tumor susceptibility gene 101 protein (Homo sapiens), Q99816. Fluorescence polarization, FITC-PTAP peptide/Tsg101, 20 min. Potency, µM (series often up to 115 µM), usual class: inhibitors. 44,000 tested, under 10 active. AID 1347069, 2019; also: potency is read from the fitted curve at half-maximal effect; 0% is about no effect
#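 Steps: Tsg101 binding domain (10 uM final) in HEPES pH 7.5/NaCl/Tween 20/EDTA/TCEP; add compound; add FITC-PTAP peptide (50 nM final); incubate 20 min r.t.; read polarization.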
# Sfp PPTase inh – qHTS Assay for Inhibitos of Bacillus subtilis Sfp phosphopantetheinyl transferase (PPTase): Chemistry Optimization Followup; shares compounds with NTMT1 inh; purified Sfp PPTase enzyme activity, qHTS; Potency, µM (doses to about 114 µM), for inactives: top-dose activity change, negative = inhibition, most hits filed as inhibitors; 78% of 230 active
# Bsub HM489 growth – qHTS for Inhibitos of Bacillus subtilis Sfp phosphopantetheinyl transferase (PPTase): Chemistry Optimization Followup in B. Subtilis HM489; shares compounds with NTMT1 inh; B. subtilis HM489 (acpS-) growth, BacTiter-Glo, 5 h; Potency, µM (titrated, usually from 114 µM), without a hit: at the highest dose activity change, negative = inhibition, actives largely listed as inhibitors; 50% of 220 active; AID 540353, 2011
# Sfp PPTase gel – Gel-Based Assay for Inhibitos of Bacillus subtilis Sfp phosphopantetheinyl transferase (PPTase): Chemistry Optimization Followup; 54% of 220 active; shares compounds with NTMT1 inh; Potency, µM (titrated, usually from 250 µM), inactives show at the top dose activity change, negative = inhibition, hits mostly inhibitors; purified Sfp PPTase, gel-based product detection
# Sfp gel – qHTS Assay for Inhibitors of Bacillus subtilis Sfp phosphopantetheinyl transferase (PPTase): Gel Based Assay; shares compounds with NTMT1 inh; purified Sfp PPTase, gel-based product detection; Potency, µM (top dose mostly 250 µM), inactives show top-dose activity change, negative = inhibition, hits mostly inhibitors; 90% of 45 active; AID 602362, 2012
# Sfp inh SAR2 – qHTS Assay for Inhibitors of Bacillus subtilis Sfp phosphopantetheinyl transferase (PPTase): SAR Round 2. shares compounds with NTMT1 inh. purified Sfp enzyme, PPTase activity, qHTS. Potency, µM (top dose mostly 57.1 µM), for inactives: at the top dose activity change, negative = inhibition, most hits filed as inhibitors. 87% of 230 active. AID 602370, 2012
# hGST A1-1 inh – qHTS Assay for Inhibitors of Bacillus subtilis Sfp phosphopantetheinyl transferase (PPTase): SAR in hGST A1-1 | shares compounds with NTMT1 inh | hGST A1-1 enzyme activity counter-screen, qHTS | Potency, µM (top dose mostly 114 µM), for inactives: at the highest dose activity change, negative = inhibition, actives largely listed as inhibitors | 55 tested, under 10 active | AID 602391, 2012
# HSD17B4 counter – Extended Characterization of HPGD Inhibitors: Counterscreen Against HSD17b4; Potency, µM (highest dose often 57.1 µM), for inactives: at the top dose activity change, negative = inhibition, hits mostly inhibitors; 10% of 230 active; shares compounds with NTMT1 inh; purified HSD17B4, estradiol/NAD+, NADH fluorescence
# ALDH1A1 inh – Extended Characterization of HPGD Inhibitors: Counterscreen Against ALDH1A1; shares compounds with NTMT1 inh; recombinant ALDH1A1, NADH fluorescence, propionaldehyde/NAD+; Potency, µM (highest dose often 57.1 µM), without a hit: at the top dose activity change, negative = inhibition, actives largely listed as inhibitors; 93% of 230 active; AID 743195, 2013
# NNMT inh – Counterscreen qHTS for Inhibitors of N-terminal methyltransferase 1 (NTMT1): NNMT MTaseGlo assay. shares compounds with NTMT1 inh. NNMT MTase-Glo luminescence, SAH detection. Potency, µM (top dose mostly 57.1 µM), inactives show at the top dose activity, negative = inhibition, most hits filed as inhibitors. 10% of 120 active. AID 1645878, 2021
# Target sequence (P40261 whole entry, looked up): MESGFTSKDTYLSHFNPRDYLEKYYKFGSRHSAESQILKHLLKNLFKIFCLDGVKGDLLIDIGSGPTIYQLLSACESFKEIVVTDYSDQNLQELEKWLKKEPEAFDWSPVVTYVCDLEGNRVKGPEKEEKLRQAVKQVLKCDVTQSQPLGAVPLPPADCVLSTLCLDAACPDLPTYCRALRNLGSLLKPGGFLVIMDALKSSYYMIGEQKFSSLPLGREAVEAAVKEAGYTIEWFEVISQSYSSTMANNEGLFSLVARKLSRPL
# Starred values were filed as active, the others as inactive; i = inactive; ? = inconclusive; nt = no result shown; [ ] = dose if it differs, or a comment. Calls follow the shape of the dose curve; as a rule, active = well fitted curve in the direction sought with a large enough effect; inconclusive = small, poorly fitted or top-dose-only effect, or another doubt; inactive = no such curve, though single readings can be large; an effect the other way counts as inactive or inconclusive.
SMILES,HTT-AS act,GALK inh,SKOV3 invasion,NTMT1 inh,HTT promoter inh,TSG101-PTAP inh,others
COc1ccnc(NC(=S)N2CCN(c3cccc(Cl)c3Cl)CC2)c1,nt,nt,nt,?,nt,nt,Sfp PPTase inh=5.91µM*;Bsub HM489 growth=5.91µM*;Sfp PPTase gel=7.94µM*;Sfp gel=?;Sfp inh SAR2=1.02µM*;hGST A1-1 inh=-0.5%;HSD17B4 counter=0.2%;ALDH1A1 inh=3.83µM*
Cc1cc(C)nc(NC(=S)N2CCN(c3ccsc3)CC2)c1,nt,nt,nt,nt,nt,nt,Sfp PPTase inh=5.91µM*;Bsub HM489 growth=?;Sfp PPTase gel=-77.1%;Sfp inh SAR2=8.13µM*;HSD17B4 counter=?;ALDH1A1 inh=21.5µM*
COc1ccnc(NC(=S)N2CCN(c3cccc(C(F)(F)F)n3)CC2)c1,nt,nt,nt,?,nt,nt,Sfp PPTase inh=46.9µM*;Bsub HM489 growth=-15.1%;Sfp PPTase gel=?;Sfp inh SAR2=5.76µM*;HSD17B4 counter=23.8%;ALDH1A1 inh=8.57µM*
O=C(O)c1cc(N(Cc2ccc(C3CCCCC3)cc2)C(=O)c2ccc(Oc3ccccc3)cc2)ccc1O,nt,nt,nt,31.6µM*,nt,nt,NNMT inh=-19.3%
CC#C[C@@H](CC(=O)O)c1ccc(OCc2cccc(-c3ccc(C(F)(F)F)cc3)c2)cc1,nt,nt,nt,22.4µM*,nt,nt,NNMT inh=?
COc1ccccc1N1CCN(CC(O)COc2ccc(C)cc2C(C)(C)C)CC1 (configuration not stated),-27.4%,0.0%,?,?,?,i,
CC(=O)Nc1sc2cnccc2c1-c1nc2ccccc2s1,nt,nt,nt,-16.8%[57.5 µM],nt,nt,
Cc1cc(-c2ncc(CC(=O)Nc3ccc(-c4cnccn4)cn3)cc2C)ccn1,-23.2%,nt,-0.5%,4.9%[57.5 µM],-20.8%,nt,NNMT inh=?
Cc1nc(C#Cc2ccnc(Cl)c2)c(C)n1-c1ccc(OC(F)(F)F)cc1,nt,nt,nt,?,nt,nt,NNMT inh=-16.5%
Cc1cc(C)nc(NC(=S)N2CCN(c3cc(C#N)cc(C#N)c3)CC2)c1,nt,nt,nt,?,nt,nt,Sfp PPTase inh=2.35µM*;Bsub HM489 growth=92.7%;Sfp PPTase gel=-73.2%;Sfp inh SAR2=0.65µM*;HSD17B4 counter=-13.0%;ALDH1A1 inh=17.1µM*
Fc1cc(Nc2nc(-c3ccncc3)nc3ccccc23)ccc1-c1cncnc1,nt,nt,nt,-10.0%,nt,nt,
CC(=O)c1cccc(NC(=O)c2cccn2-c2nnc(N3CCCCC3)s2)c1,-4.3%,2.1%,20.0%,?,-9.4%,i,
C[C@H](Nc1ncnc2nc[nH]c12)c1cc2cccc(Cl)c2c(=O)n1-c1ccccc1,nt,nt,nt,14.3%,nt,nt,
COC(=O)c1cc(OC)c(O[C@@H]2O[C@@H](C)[C@H](O)[C@@H](O)[C@H]2O)c(OC)c1,nt,nt,nt,11.1%[29.8 µM],nt,nt,
CN(C)c1cccc(NS(=O)(=O)c2ccc(NC(=O)Cc3ccc(Cl)c(Cl)c3)cc2)c1,nt,nt,nt,12.2%[57.5 µM],nt,nt,
Fc1ccc(-n2cc(CCCCN3CCC4(CC3)OCc3ccccc34)c3ccccc32)cc1,nt,nt,nt,4.3%[57.5 µM],nt,nt,
COc1cc(N2CCC(N3CCN(C)CC3)CC2)ccc1Nc1ncc(Cl)c(-c2c[nH]c3ccccc23)n1,nt,nt,nt,20µM*,nt,nt,NNMT inh=?
